About 83,000 compounds went through this panel and 20% of them were active in at least one assay; those are over-represented in the sample as a whole.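 In brief: 96-well plates, 48 h treatment, single concentration, percent growth endpoint.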 Unmarked numbers belong to inactive results. Calls of active or inactive are those of the source. Rule for the calls: active = growth percent below 10; inactive = the rest.

This assay concerns SNB-19 CNS. Description: NCI-60 one-dose screen, 48 h (100 = growth as untreated, 0 = no growth, -100 = all killed). Conditions: 10 µM unless noted.
In the case of `O=C1OC(Cc2ccccc2)C1c1ccccc1` (stereo not drawn), the growth was 99.1%.

Turning to `O=C1Nc2cc(-c3ccc(NC(=O)c4ccccc4)cc3)ccc2/C1=C/c1ccc[nH]1`, the growth is 98.8%.

With `O=C(N/N=C/c1cc2ccccc2n2nnnc12)Nc1ccccc1`, the growth was 97.1%.

`O=C1c2ccc3c4c(ccc(c24)C(=O)N1CCCNCc1ccccc1)C(=O)N(CCCNCc1ccccc1)C3=O`: the growth is -75.5% (active).

Take `C=C1C(=O)O[C@H]2[C@H]1CC/C(COC(=O)NCCc1c[nH]c3ccc(OC)cc13)=C\CC[C@@]1(C)O[C@@H]21`: the growth was 51.6%.

Consider `CCOc1ccc(Nc2nc(-c3ccc4c(c3)NC(=O)CO4)cs2)cc1`, for which the growth is 81.4%.

For `COc1ccc(C(=O)c2cc(C)c(OC)c(C)c2)c(OC)c1OC(=O)C(Cl)Cl`, the growth is 22.2%.

As for `CN(C)c1ccc(Nc2c3ccccc3nc3cc(NC(=O)CCN4CCCC4)ccc23)cc1`, the growth was -7.13% (active).

As to `Cc1nc(N)nc(N[C@@H](C)c2nc3cccc(NCc4ccc(C(=O)NO)cc4)c3c(=O)n2-c2ccccc2)n1`, the growth was 71.3%.

In the case of `COc1ccc(C/C(=C(\C)c2ccc(OCCN3CCCC3)cc2)c2ccc(OCCN3CCCC3)cc2)cc1`, the growth was 72.6%.

As for `NC(=NCCCOc1ccc(F)cc1)Nc1ccc(Cl)cc1`, the growth was 55.2%.

For `CCCOC(=O)N[C@H]1CCc2c(Cl)c(OC)c(OC)c(OC)c2-c2ccc(SC)c(=O)cc21`, the growth was 31%.

As for `N#Cc1c(NC(=O)NCc2ccccc2)sc2c1CCCC2`, the growth is 34.1%.

For the molecule `NCCCCCCNc1cc(-c2cccc(OC(F)(F)F)c2)nc2ccc(N3CCCC3)cc12`, the growth was 16.5%.

As to `C[C@H]1[C@H](C)CC[C@]2(C(=O)NCC#CCN3CCN(C)CC3)CC[C@]3(C)C(=CC[C@@H]4[C@@]5(C)Cc6c([nH]c7ccccc67)C(C)(C)[C@@H]5CC[C@]43C)[C@H]12`, the growth is 83.2%.

On to `N#Cc1c(NCc2ccccc2I)sc2c1CCCCC2`, for which the growth is 97.7%.

Take `CN1C(=O)NC(c2ccc3c(c2)OCO3)C=C1c1ccccc1` (stereo not drawn): the growth was 92.5%.

As for `COc1cc(/C=C\C(=O)O)ccc1OCc1ccccc1`, the growth was 99.2%.

Take `CCN(CC)c1ccc(/C=N/NC(=O)CSc2nc3ccccc3c(=O)n2Cc2ccc(S(N)(=O)=O)cc2)c(O)c1`: the growth was 41.8%.

`Cc1ccc(S(=O)(=O)NNC(=O)/C(=C\c2ccc(Cl)cc2)c2nc3ccccc3s2)cc1`: the growth is 88.3%.

As to `CCOC(=O)[C@@H]1CCCN(S(=O)(=O)c2ccc(S(=O)(=O)N(CC)CC)c(F)c2)C1`, the growth is 69.2%.

Turning to `Cc1ccc(CNc2c3ccccc3nc3cc(NC(=O)CCN4CCCC4)ccc23)cc1`, the growth was 17.8%.

On to `COc1ccc(CC(C)=C(c2ccc(OCCN3CCCCCC3)cc2)c2ccc(OCCN3CCCCCC3)cc2)cc1`, for which the growth is -95% (active).

For `CCCCNC(=O)Oc1ccc(/C(=C(\C)c2ccccc2)c2ccc(OCCN3CCCCC3)cc2)cc1`, the growth is 71.5%.

`Cn1c2ccccc2c2c3c(c4c5ccccc5n(C)c4c21)C(=O)OC3`: the growth is 92.7%.

In the case of `CNC(=O)c1cc(Cn2nc(C)c(NC(=O)Nc3ccc(Cl)c(C(F)(F)F)c3)c2C)ccn1`, the growth is 103%.

For `O=C(Nc1ccc(NC(=O)c2cc(=O)[nH]c3ccccc23)cc1)Nc1cccc(Cl)c1`, the growth was 95.2%.

Regarding `COc1ccc(C(=O)CSc2nc(-c3cc(OC)ccc3OC)cc(-c3ccc(Cl)cc3)c2C#N)cc1`, the growth was 40.3%.

Regarding `Cc1cc(C)c(S(=O)(=O)Oc2ccccc2[N+](=O)[O-])c(C)c1`, the growth is 33.1%.

For the molecule `O=C(CCN1CCCC1)Nc1ccc2c(NCc3ccccc3)c3ccccc3nc2c1`, the growth is 5.52% (active).

Regarding `CCN(CC)c1ccc(/C=N/NC(=O)CSc2nc3ccccc3c(=O)n2CCc2ccc(S(N)(=O)=O)cc2)c(O)c1`, the growth was 53.9%.

In the case of `O=C(CSc1nc2sc3c(c2c(=O)n1-c1ccc(Cl)cc1)CCCC3)Nc1nc(-c2cccc(Br)c2)cs1`, the growth was 84.8%.

For the molecule `COc1ccc(C(C)=O)c(OC)c1`, the growth is 100%.

Take `COc1cccc(-c2nc3occn3c2-c2ccnc(NCCCNS(=O)(=O)c3ccc(C(F)(F)F)cc3)n2)c1`: the growth is 105%.

For `C=C1C(=O)O[C@H]2[C@H]1CC/C(C(=O)NCCCCCNC(=O)/C1=C/CC[C@@]3(C)O[C@H]3[C@H]3OC(=O)C(=C)[C@@H]3CC1)=C\CC[C@@]1(C)O[C@@H]21`, the growth was 102%.

As for `C=C1C(=O)O[C@H]2[C@H]1CC/C(COC(=O)NCc1c[nH]c3ccc(F)cc13)=C\CC[C@@]1(C)O[C@@H]21`, the growth is 39.5%.

Consider `Cc1cc2nc3c4cccc(O)c4n(CCN(C)C)c3nc2cc1C`, for which the growth is 38.4%.

On to `O=C(Cc1ccccc1)NNc1nc(Cl)nc(N2CCN(C(c3ccccc3)c3ccccc3)CC2)n1`, for which the growth was 94%.

The values above are taken from PubChem BioAssay (NCI).
